Assay results taken from the supplement of paper PMC12350171.
Counter-ions that a name gives are not always drawn.

test system: P. vulgatus RND KO; test: growth AUC normalised to DMSO control (median) (fraction of control); higher = less growth inhibition, active = hit call of the paper; settings: 20 µM;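 active = normalised median growth AUC below 0.1 of DMSO control; inactive = AUC 0.1 or higher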
Summary of the method: (§1)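 In 96-well plates of mGAM seeded at OD578 0.01, strains that had been passaged twice overnight without oxygen were exposed to approved-drug library compounds at 20 μM with 1% DMSO. Hourly OD578 readings were taken for 24 h in an anaerobic incubator. The trapezoidal-rule area under the curve, with curves truncated at entry into stationary phase, was expressed relative to same-plate vehicle wells as the median of three biological replicates.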
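Also: active when median AUC fell below 0.1.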

SMILES | growth AUC normalised to DMSO control
CCc1ccc(CCOc2ccc(CC3SC(=O)NC3=O)cc2)nc1 (stereo unspecified) [Pioglitazone] | 0.994 (inactive)
CC1CC(OC(=O)c2ccccc2O)CC(C)(C)C1 (stereo unspecified) [Homosalate] | 0.995 (inactive)
CC(C)N1CCN(c2ccc(OCC3COC(Cn4cncn4)(c4ccc(Cl)cc4Cl)O3)cc2)CC1 (stereo unspecified) [Terconazole] | 1.06 (inactive)
O=C(Nc1ccc([N+](=O)[O-])cc1Cl)c1cc(Cl)ccc1O [Niclosamide] | 0.0144 (active)
CCN1C(=O)NC(c2ccccc2)C1=O (stereo unspecified) [Ethotoin] | 1 (inactive)
COc1cc(Cc2cnc(N)nc2N)cc(OC)c1OC [Trimethoprim] | 0.45 (inactive)

test system: P. vulgatus WT; test: as above; settings: 20 µM
Summary of the method: as §1

SMILES | growth AUC normalised to DMSO control
O=C(NCC(O)CO)c1c(I)c(C(=O)NCC(O)CO)c(I)c(N(CCO)C(=O)CO)c1I (stereo unspecified) [Ioversol] | 1.03 (inactive)
CC(CN(C)C)CN1c2ccccc2Sc2ccccc21 (stereo unspecified) [Trimeprazine tartrate] | 0.792 (inactive)
CCCCC[C@H](O)/C=C/[C@H]1[C@H](O)CC(=O)[C@@H]1CCCCCCC(=O)O [Alprostadil] | 1.01 (inactive)
CCCCOC(=O)c1ccc(O)cc1 [Butylparaben] | 1 (inactive)
CN1CCCN=C1/C=C/c1cccc(O)c1 [Oxantel pamoate] | 0.992 (inactive)
Cc1ccc(S(=O)(=O)NC(=O)NN2CC3CCCC3C2)cc1 (stereo unspecified) [Gliclazide] | 1.02 (inactive)
CC1CNc2c(cccc2S(=O)(=O)N[C@@H](CCCNC(=N)N)C(=O)N2CC[C@@H](C)C[C@@H]2C(=O)O)C1 (stereo partly specified) [Argatroban] | 1.06 (inactive)
CCCCC1C(=O)N(c2ccccc2)N(c2ccc(O)cc2)C1=O (stereo unspecified) [Oxyphenbutazone] | 1.06 (inactive)
COc1c(N2C[C@@H]3CCCN[C@@H]3C2)c(F)cc2c(=O)c(C(=O)O)cn(C3CC3)c12 [Moxifloxacin] | 0.0128 (active)
CN(Cc1ccc(C(C)(C)C)cc1)Cc1cccc2ccccc12 [Butenafine hydrochloride] | 0.96 (inactive)
CC(=O)OCC(=O)[C@@]12N=C(C)O[C@@H]1C[C@H]1[C@@H]3CCC4=CC(=O)C=C[C@]4(C)[C@H]3[C@@H](O)C[C@@]12C [Deflazacort] | 1.01 (inactive)
CN1CCN(C2=Nc3ccccc3Oc3ccc(Cl)cc32)CC1 [Loxapine succinate] | 0.478 (inactive)
CC(C)(C)NCC(O)COc1cccc2c1CCC(=O)N2 (stereo unspecified) [Carteolol hydrochloride] | 0.968 (inactive)
O=C(CCCCCCC(=O)Nc1ccccc1)NO [Vorinostat] | 1.06 (inactive)
O=C1CN(/N=C/c2ccc([N+](=O)[O-])o2)C(=O)N1 [Nitrofurantoin] | 0.556 (inactive)
N=C(N)NCC1COC2(CCCCC2)O1 (stereo unspecified) [Guanadrel sulfate] | 0.969 (inactive)
CC(=O)Nc1ccc(OCC(O)CNC(C)C)cc1 (stereo unspecified) [Practolol] | 1.06 (inactive)
C[C@H](O)C(=O)Nc1c(I)c(C(=O)NC(CO)CO)c(I)c(C(=O)NC(CO)CO)c1I [Iopamidol] | 1.08 (inactive)
Cc1ncc(CO)c(CO)c1O [Pyridoxine hydrochloride] | 1.01 (inactive)
CC1=C(CC(=O)O)c2cc(F)ccc2/C1=C\c1ccc([S+](C)[O-])cc1 (stereo unspecified) [Sulindac] | 0.968 (inactive)

SMILES | growth AUC normalised to DMSO control
CC(C)CC(=O)N[C@H](C(=O)N[C@H](C(=O)N[C@@H](CC(C)C)[C@@H](O)CC(=O)N[C@@H](C)C(=O)N[C@@H](CC(C)C)[C@@H](O)CC(=O)O)C(C)C)C(C)C [Pepstatin A] | 1.05 (inactive)
CC(COc1ccccc1)N(CCCl)Cc1ccccc1 (stereo unspecified) [Phenoxybenzamine hydrochloride] | 1.03 (inactive)
CCN[C@H]1CN(CCCOC)S(=O)(=O)c2sc(S(N)(=O)=O)cc21 [Brinzolamide] | 0.973 (inactive)
CCCCOc1cc(C(=O)OCCN(CC)CC)ccc1N [Benoxinate hydrochloride] | 0.977 (inactive)
CNCC[C@@H](Oc1ccccc1C)c1ccccc1 [Tomoxetine hydrochloride] | 0.969 (inactive)
Cc1cc(=O)n(-c2ccccc2)n1C [Antipyrine] | 1.04 (inactive)
OC(Cn1cncn1)(Cn1cncn1)c1ccc(F)cc1F [Fluconazole] | 1.06 (inactive)
O=C1O[C@H]([C@@H](O)CO)C(O)=C1O [Ascorbic acid] | 1.04 (inactive)
c1ccc(CNc2ncnc3nc[nH]c23)cc1 [Aminopurine, 6-benzyl] | 0.985 (inactive)
CC(CCc1ccccc1)NCC(O)c1ccc(O)c(C(N)=O)c1 (stereo unspecified) [Labetalol hydrochloride] | 0.988 (inactive)
OCCN(CCO)c1nc(N2CCCCC2)c2nc(N(CCO)CCO)nc(N3CCCCC3)c2n1 [Dipyridamole] | 0.997 (inactive)
CCCCCCCCNC(C)C(O)c1ccc(SC(C)C)cc1 (stereo unspecified) [Suloctidil] | 1.02 (inactive)
CCCCCCC[N+](CC)(CC)CCCCc1ccc(Cl)cc1 [Clofilium tosylate] | 0.859 (inactive)
C=CC[N@@+]12CC[C@@]34c5ccccc5N5/C=C6/[C@H]7C[C@H]8[C@@]9(CC[N@@+]8(CC=C)C/C7=C/CO)c7ccccc7N(/C=C(/[C@@H](C[C@@H]31)/C(=C\CO)C2)[C@H]54)[C@@H]69 [Alcuronium chloride] | 1.06 (inactive)
CCc1ccc(CCOc2ccc(CC3SC(=O)NC3=O)cc2)nc1 (stereo unspecified) [Pioglitazone] | 0.992 (inactive)
CC1CC(OC(=O)c2ccccc2O)CC(C)(C)C1 (stereo unspecified) [Homosalate] | 1.03 (inactive)
CC(C)N1CCN(c2ccc(OCC3COC(Cn4cncn4)(c4ccc(Cl)cc4Cl)O3)cc2)CC1 (stereo unspecified) [Terconazole] | 1.04 (inactive)
O=C(Nc1ccc([N+](=O)[O-])cc1Cl)c1cc(Cl)ccc1O [Niclosamide] | 0.0167 (active)
CCN1C(=O)NC(c2ccccc2)C1=O (stereo unspecified) [Ethotoin] | 0.993 (inactive)
COc1cc(Cc2cnc(N)nc2N)cc(OC)c1OC [Trimethoprim] | 0.259 (inactive)
